The text below walks through data of PubChem BioAssay (NCATS).

Several values for one entry are separate records, joined by “and”; a condition that tells them apart may be missing. Identical values can stand only once. Results filed as inconclusive are left out. Some structures have more than one record in an assay (separate samples or runs), and their calls can disagree. A number with no mark means an inactive call. Activity calls are given as the source filed them. Calls follow the shape of the dose curve; as a rule, active = well fitted inhibition curve with a large enough effect; inconclusive = small, poorly fitted or top-dose-only effect; inactive = flat fitted curve, though single readings scatter.

One experiment has as its system CRL-7250. The experiment in a line: Cytotoxic Profiling of Annotated Libraries Using Quantitative High-Throughput Screening (AID 1296008). As to max response: % is scaled to controls: 0 for no effect and ±100 for the full control effect. To be noted: Five cell lines viability, CellTiter-Glo ATP luminescence, 48-72 h; max response: hits give low values. An outline of the steps: (§1)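 Compounds were pin-transferred onto cells and incubated 48 or 72 hr at 37 degree Celsius, 95% humidity. CellTiter-Glo was added, plates sat 10 min at room temperature, then ATP-coupled luminescence was imaged as the viability read-out.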
(In ATP-based viability assays light output follows the ATP content of the culture.)

A further experiment concerns HEK293. The description is as above. To be noted: Five cell lines viability, CellTiter-Glo ATP luminescence, 48-72 h; max response: hits give low values. An outline of the steps:
as §1

For the next experiment, the system named is NIH3T3. The description is as above. To be noted: Five cell lines viability, CellTiter-Glo ATP luminescence, 48-72 h; max response: hits give low values. An outline of the steps:
as §1

The test system of the next experiment is MKL-1. The experiment in a line: qHTS assay to identify novel small-molecules to repurpose for Merkel cell carcinoma treatment (AID 1296009). The following applies: MCC and control cell lines, CellTiter-Glo viability, 72 h; series mostly up to 46 µM. An outline of the steps:
(§2)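 qHTS format: cells treated with library compounds in DMSO across 8 (NPC) or 11 (MIPE) concentrations. Readout after 72 hr at 37 degree celsius was CellTiter-Glo luminescence.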

In the next experiment the test system is MKL-2. The description is as above. The following applies: MCC and control cell lines, CellTiter-Glo viability, 72 h; series mostly up to 46 µM. An outline of the steps:
as §2

Another experiment deals with UISO. The description is as above. The following applies: MCC and control cell lines, CellTiter-Glo viability, 72 h; series mostly up to 46 µM. The gist of the method:
as §2

Experiment [1] deals with HaCat. Put plainly: Cytotoxic Profiling of Annotated Libraries Using Quantitative High-Throughput Screening (AID 1296008). As to max response: % is scaled to controls: 0 for no effect and ±100 for the full control effect. To be noted: Five cell lines viability, CellTiter-Glo ATP luminescence, 48-72 h; max response: hits give low values. The gist of the method:
as §1

The test system of a further experiment is MCC-26. Put plainly: qHTS assay to identify novel small-molecules to repurpose for Merkel cell carcinoma treatment (AID 1296009). To be noted: MCC and control cell lines, CellTiter-Glo viability, 72 h; series mostly up to 46 µM. The gist of the method: as §2
In a further experiment the test system is KB-3-1. Put plainly: Cytotoxic Profiling of Annotated Libraries Using Quantitative High-Throughput Screening (AID 1296008). As to max response: % is scaled to controls: 0 for no effect and ±100 for the full control effect. The following applies: Five cell lines viability, CellTiter-Glo ATP luminescence, 48-72 h; max response: hits give low values. The gist of the method: as §1
The test system of a further experiment is MCC-13. Put plainly: qHTS assay to identify novel small-molecules to repurpose for Merkel cell carcinoma treatment (AID 1296009). To be noted: MCC and control cell lines, CellTiter-Glo viability, 72 h; series mostly up to 46 µM. An outline of the steps: as §2
The test system of another experiment is PC26. Put plainly: qHTS profiling for inhibitors of Plasmodium falciparum proliferation (AID 504749). To be noted: P. falciparum in erythrocytes, SYBR Green DNA, 72 h; series mostly up to 28.7 µM. The gist of the method: (§3)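 Parasite proliferation within erythrocytes, 72 h exposure. Endpoint: SYBR Green I fluorescence after overnight lysis at room temperature. Controls: 0.29 uM artemisinin, DMSO.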
On the technique in general: Quantitative high-throughput screening tests each substance at several concentrations.

For another experiment, the system named is SC27B. Described as above. The following applies: P. falciparum in erythrocytes, SYBR Green DNA, 72 h; series mostly up to 28.7 µM. An outline of the steps:
as §3

A further experiment relates to TAB109. Described as above. The following applies: P. falciparum in erythrocytes, SYBR Green DNA, 72 h; series mostly up to 28.7 µM. An outline of the steps:
as §3

For a further experiment, the system named is TAB113. The experiment is described as above. To be noted: P. falciparum in erythrocytes, SYBR Green DNA, 72 h; series mostly up to 28.7 µM. The gist of the method: as §3
In the next experiment the test system is TAB165. The experiment is described as above. To be noted: P. falciparum in erythrocytes, SYBR Green DNA, 72 h; series mostly up to 28.7 µM. An outline of the steps:
as §3

For a further experiment, the system named is W2. Described as above. To be noted: P. falciparum in erythrocytes, SYBR Green DNA, 72 h; series mostly up to 28.7 µM. The gist of the method:
as §3

In experiment [2] the test system is HACAT. The experiment in a line: qHTS assay to identify novel small-molecules to repurpose for Merkel cell carcinoma treatment (AID 1296009). To be noted: MCC and control cell lines, CellTiter-Glo viability, 72 h; series mostly up to 44.8 µM. An outline of the steps: as §2
The next experiment relates to PC49. Put plainly: qHTS profiling for inhibitors of Plasmodium falciparum proliferation (AID 504749). To be noted: P. falciparum in erythrocytes, SYBR Green DNA, 72 h; series mostly up to 28.7 µM. The gist of the method:
as §3
Also: nearly all actives have a fitted effect of over 60% in size.
Potency is read from the fitted curve at half-maximal effect.

With `O=C(NC1CCNCC1)c1[nH]ncc1NC(=O)c1c(Cl)cccc1Cl`, the Potency in the experiment with CRL-7250 is 0.332 µM (active); in the experiment on HEK293, 0.264 µM (active); in the experiment with NIH3T3, 13.2 µM (active); in the experiment with MKL-1, 0.372 µM (active); in the experiment on MKL-2, 0.833 µM (active); with UISO, 1.32 µM (active).

For the compound `Nc1cccc(-c2cc3c(Oc4cccc(O)c4)ncnc3[nH]2)c1`, the Potency in the experiment on CRL-7250 is 14.8 µM (active); in the experiment with HEK293 it was 20.9 µM (active) and 18.4 µM (active); with HaCat [1], 2.96 µM (active); in the experiment with NIH3T3, 3.72 µM (active) and 4.61 µM (active); with MCC-26 it was 18.7 µM (active). Moreover, the Potency entry in the experiment with MKL-1 and in the experiment on UISO was “inactive” each time.

In the case of `CNC(=O)CN1CCC(Oc2cc3c(Nc4cccc(Cl)c4F)ncnc3cc2OC)CC1`, the max response in the experiment on CRL-7250 is -5.68% and -4.5%; with HaCat [1] it was -148%; in the experiment with KB-3-1, 4.62% and 3.88%. Moreover, the Potency in the experiment on HaCat [1] was 0.58 µM (active); in the experiment with NIH3T3, 26.4 µM (active) and 16.4 µM (active); in the experiment with MCC-13, 3.32 µM (active); with MCC-26 it was 2.64 µM (active); with UISO, 0.118 µM (active). Moreover, the Potency result with MKL-2 is “inactive”.

Consider `Nc1ccc(C(=O)c2cc3c(ccc4ccccc43)[nH]2)cc1`, for which the max response in the experiment with CRL-7250 is -31%. For the same compound, the Potency with HEK293 is 2.96 µM (active); in the experiment on KB-3-1, 4.18 µM (active). The Potency result in the experiment on MCC-26 is “inactive”.

As for `NC(=O)c1cccc2cn(-c3ccc([C@@H]4CCCNC4)cc3)nc12`, the max response with CRL-7250 is -21.5% and 4.62%; in the experiment on KB-3-1, -3.07% and -13.7%; in the experiment with NIH3T3 it was -38.6% and -0.532%. The Potency was 6.51 µM (active) with HEK293 and 18.7 µM (active) with MKL-1. Also, in the experiment on MCC-13, the Potency result was “inactive”.

Regarding `CC(C)(O)c1cc2nc(-c3cnc(N)nc3)nc(N3CCOCC3)c2s1`, the Potency in the experiment with CRL-7250 is 148 nM (active) and 731 nM (active); in the experiment on HEK293 it was 372 nM (active) and 1.3 µM (active); in the experiment on HaCat [1], 264 nM (active) and 1.64 µM (active); in the experiment with NIH3T3, 0.418 µM (active). Besides, the Potency result in the experiment on MKL-2 was “inactive”.

On to `CCC1=C[C@@H]2CN(C1)Cc1c([nH]c3ccccc13)[C@@](C(=O)OC)(c1cc3c(cc1OC)N(C)[C@@H]1[C@@](O)(C(=O)OC)[C@H](OC(C)=O)[C@]4(CC)C=CCN5CC[C@]31[C@@H]54)C2`, for which the Potency in the experiment with PC26 is 3.38 µM (active); in the experiment with SC27B, 2.24 µM (active); with TAB109 it was 2.24 µM (active); with TAB113 it was 1.58 µM (active); with TAB165 it was 2.51 µM (active); with W2, 0.19 µM (active). In addition, the Potency was 0.0469 µM (active) with CRL-7250, 0.0235 µM (active) in the experiment on HEK293, 0.0166 µM (active) with KB-3-1 and 0.0118 µM (active) in the experiment with MKL-1. The max response in the experiment on HaCat [1] was -8.6%.

Consider `CN(C)CCCN=c1c2ccccc2n(C)c2[nH]c(=O)n(C)c(=O)c12`, for which the Potency was 11.8 µM (active) with CRL-7250; 5.26 µM (active) in the experiment with HEK293; 18.7 µM (active) in the experiment with HaCat [1]; 23.5 µM (active) in the experiment on NIH3T3; 10.5 µM (active) in the experiment with MKL-1; 14.8 µM (active) in the experiment on MKL-2. In addition, the Potency in the experiment on UISO was 20.9 µM (active).

With `CC1(C)OC2=C(C(=O)c3ccccc3C2=O)[C@H](NCc2ccccc2)[C@H]1O`, the Potency with CRL-7250 is 16.6 µM (active); in the experiment with HEK293, 8.33 µM (active); with KB-3-1, 9.35 µM (active); in the experiment on NIH3T3, 11.8 µM (active); in the experiment on MCC-13 it was 10.5 µM (active); in the experiment with MKL-1, 3.32 µM (active).

Consider `CCN1CCN(CC(=O)Nc2ccc(-c3cccc4c(=O)cc(N5CCOCC5)oc34)c3sc4ccccc4c23)CC1`, for which the Potency in the experiment with CRL-7250 was 2.35 µM (active); with HEK293, 1.18 µM (active); with HaCat [1], 0.935 µM (active); with NIH3T3, 1.05 µM (active).

Regarding `N#CCNC(=O)c1ccc(-c2ccnc(Nc3ccc(N4CCOCC4)cc3)n2)cc1`, the Potency in the experiment on CRL-7250 is 7.43 µM (active) and 6.51 µM (active); with HaCat [1] it was 13 µM (active); in the experiment on KB-3-1 it was 11.8 µM (active) and 18.4 µM (active); in the experiment with NIH3T3 it was 5.26 µM (active) and 4.11 µM (active); in the experiment on UISO, 14.8 µM (active). In the experiment with HaCat [1], the max response is -43.7%.

As for `Cc1cc(Nc2cc(CN3CCOCC3)c3nc(C)c(Cc4ccc(Cl)cc4F)n3n2)n[nH]1`, the Potency in the experiment with HEK293 is 11.8 µM (active) and 16.4 µM (active); with HaCat [1] it was 14.8 µM (active); with KB-3-1, 4.18 µM (active) and 5.17 µM (active); with NIH3T3 it was 13.2 µM (active) and 11.6 µM (active); in the experiment on UISO, 23.5 µM (active). For the same compound, the max response with HaCat [1] is -23.1%.

On to `C=CC(=O)N1CCC[C@@H](n2nc(-c3ccc(Oc4ccccc4)cc3)c3c(N)ncnc32)C1`, for which the max response was 2.95% with CRL-7250; -15.2% and 0.931% with KB-3-1. The values for the Potency in the experiment on HaCat [1] and with HACAT [2] were 1.32 µM (active) and 1.3 µM (active), respectively. In addition, the Potency entry in the experiment on MCC-13, in the experiment with MKL-1 and in the experiment with UISO was “inactive” each time.

On to `Nc1nc(Nc2ccc(S(N)(=O)=O)cc2)nn1C(=O)c1c(F)cccc1F`, for which the Potency in the experiment with CRL-7250 was 18.7 µM (active); in the experiment on KB-3-1, 3.26 µM (active); with NIH3T3, 10.5 µM (active) and 11.6 µM (active); with UISO, 13.2 µM (active).

Regarding `O=c1[nH]c(=O)n(C2CCCO2)cc1F` (configuration not stated), the Potency result with PC26, in the experiment with PC49, with SC27B, in the experiment on TAB109, in the experiment with TAB113 and with TAB165 was “inactive” each time. Further, the Potency entry in the experiment on W2, in the experiment with MCC-13, in the experiment with MCC-26, with MKL-1, in the experiment with MKL-2 and in the experiment on UISO was “inactive” each time. Besides, the result in the experiment with CRL-7250 and with KB-3-1 was inactive.

As for `CC[C@H](CO)Nc1nc(NCc2ccccc2)c2ncn(C(C)C)c2n1`, the Potency in the experiment with CRL-7250 is 26.4 µM (active). Also, the max response with NIH3T3 was -26.8%. Also, the Potency result in the experiment on MCC-13, in the experiment on MCC-26, with MKL-1 and in the experiment with MKL-2 was “inactive” throughout.

On to `Clc1cccc(-c2nnnn2Cc2cccnc2)c1Cl`, for which the max response is -2.93% with CRL-7250; 3% and -9.84% in the experiment on HaCat [1]; -9.84% and -14.4% with NIH3T3. Moreover, the call in the experiment on KB-3-1 was inactive. Further, the Potency entry with MCC-13, in the experiment with MCC-26, with MKL-1, in the experiment with MKL-2 and in the experiment on UISO was “inactive” each time.
